# A selection: hits, their analogues and other compounds. The true share with any hit is near 6.1%.
# DRD3 agonist = qHTS of D3 Dopamine Receptor Agonist: qHTS; AID 652048, 2013; D3R DiscoveRx beta-arrestin cells, luminescence, 90 min; actives 0.58% (n = 410,000); max activation, %; D(3) dopamine receptor (Homo sapiens), P35462; in the data active = max activation above about 30%; note: 0% is about no effect
# Target sequence (P35462 whole entry, looked up): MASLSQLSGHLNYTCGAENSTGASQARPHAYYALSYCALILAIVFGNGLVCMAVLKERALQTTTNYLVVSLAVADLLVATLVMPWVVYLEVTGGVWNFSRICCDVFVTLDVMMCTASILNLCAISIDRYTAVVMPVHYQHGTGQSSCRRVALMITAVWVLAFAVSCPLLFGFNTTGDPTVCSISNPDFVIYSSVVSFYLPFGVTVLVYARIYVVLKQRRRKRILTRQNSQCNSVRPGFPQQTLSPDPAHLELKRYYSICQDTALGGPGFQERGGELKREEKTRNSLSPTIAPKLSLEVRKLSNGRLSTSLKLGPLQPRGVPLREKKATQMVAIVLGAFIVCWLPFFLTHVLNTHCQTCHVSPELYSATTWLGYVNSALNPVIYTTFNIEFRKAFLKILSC
#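 Agonist-mode cell screen: cells plated at 1500/well and incubated overnight at 37 °C, then exposed to library compounds for 90 min at 37 °C. Detection reagent was added for 30–60 min at room temperature, and luminescence was read.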
# D1 ag = Allosteric Agonists of the Human D1 Dopamine Receptor: qHTS; HEK293 T-REx D1 cells, calcium flux, agonist mode; activation, % at 2 µM; actives 1% (n = 360,000); in the data active = activation above about 30%; note: 0% is about no effect
#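 Agonism was scored from calcium flux recorded over 180 s (1 read/s) after pintool compound addition, following a 10-cycle baseline. Cells were inducible force-coupled HEK293 TREx D1, plated overnight at 30 C and loaded with no-wash calcium dye.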
# D1 PAM = Potentiators of Human D1 Dopamine Receptor: qHTS. AID 504651, 2011. potentiation, % at 10 µM. actives 0.036% (n = 360,000). HEK293 TREx D1 cells, calcium flux, dopamine EC20 potentiation; in the data active = potentiation above about 30%; note: 0% is about no effect
# D1 antagonist = Antagonist of Human D 1 Dopamine Receptor: qHTS. D(1A) dopamine receptor (Homo sapiens), P21728. HEK293 TREx D1 cells, calcium flux, dopamine EC80; active compounds read low. activity change, negative = inhibition, % at 10 µM. actives 3.2% (n = 360,000). AID 504652, 2011; in the data active = activity change below about -30%; note: % is set by controls: 0 for no effect and ±100 for the full control effect
#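 Allosteric or orthosteric antagonism assessed as attenuation of the calcium response to EC80 dopamine, added 180 s after compound, in induced HEK293 Trex D1 cells loaded with no-wash calcium dye.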
# DRD3 antagonist = qHTS of D3 Dopamine Receptor Antagonist: qHTS; actives 2.5% (n = 360,000); D3R cells, DiscoveRx beta-arrestin luminescence, antagonist mode; active compounds read low; max response, negative = inhibition, %; D(3) dopamine receptor (Homo sapiens), P35462; AID 652054, 2013; in the data active = max response below about -50%; inconclusive = no clear call, values can overlap the other calls; note: % is set by controls: 0 for no effect and ±100 for the full control effect
#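 Cells plated overnight at 1500 cells/well, then exposed to library compounds with dopamine controls for 90 minutes at 37 degrees C. DiscoveRx reagent added for 30–60 minutes at room temperature; luminescence read, quantitative HTS format.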
# Active calls of the source: *; ? = inconclusive; · = no result given; ! = a repeat was not active.
SMILES,DRD3 agonist,D1 ag,D1 PAM,D1 antagonist,DRD3 antagonist
CCOC(=O)c1[nH]c(C)c(CCC(=O)N2CCN(c3cc(C)ccc3C)CC2)c1C,2,0,-1,-3,·
CCOc1cc(C(=O)NCCc2sc(-c3ccc(F)cc3)nc2C)cc(OCC)c1OCC,-12,7,-3,3,·
CCCCCCCCCCCCCCCC(=O)OC(CC(=O)O)C[N+](C)(C)C (stereo unspecified),-23,75*,-7,-34*,-26
Cc1ccc(NC(=O)COc2ccc(CCO)cc2-n2nc3ccccc3n2)cc1C,0,5,-9,-72*,-3
NC(=O)c1ccc(NCCc2cccs2)cc1,-8,·,·,·,-50*
Cc1cc(C)c(C2C(C#N)=C(N)Oc3n[nH]c(C)c32)cc1CN1CCCC1 (stereo unspecified),-31,2,-2,6,-112*
COc1ccccc1C(=O)Nc1cccc(C(=O)OCc2cc(=O)n3cc(C)sc3n2)c1,4,0,1,-31*,·
O=C(CCC(=O)N1Cc2ccccc2Oc2ncccc21)Nc1ccc(Cl)cc1,-11,6,-4,-4,·
Cc1ccc(CNC(=O)Cc2ccc(-n3cccc3)cc2)cc1,3,1,-1,3,7
CCCC1=NN2C(=N)/C(=C\c3cc(C)n(Cc4ccccc4)c3C)C(=O)N=C2S1,5,150*,1,-37*,-7
O=C(CSc1nnc(CNc2ccc(Cl)cc2)n1Cc1ccccc1)NCc1ccco1,0,6,0,-32*,?
CSc1ccc(COC(=O)CCS(=O)(=O)c2ccc(C)cc2)cc1,-11,3,-7,-3,0
CCCCCCSc1cccc(-c2nc3cc(C)ccn3c2NCc2ccccc2)c1,33*!,2,0,11,7
COc1cccc(-n2c(=O)c3sc4ccccc4c3n(CC(=O)NC3CCCCC3)c2=O)c1,-9,7,-1,4,·
CN(C)CCCNCCCCNC(=O)/C=N/O,0,4,4,-23,16
O=C(Cc1nnc(CNC(=O)c2ccccc2)o1)Nc1cc(C(F)(F)F)ccc1Cl,·,1,-4,18,·
O=S(=O)(c1ccc(Cl)cc1)n1ccc2cccnc21,2,-2,-4,-36*,17
c1ccc(CN2CCN(c3nc4ccccc4n4cnnc34)CC2)cc1,-23,0,-2,-9,-135*
O=S(=O)(CCN1CCN(C(c2ccccc2)c2ccccc2)CC1)C(F)(F)F,0,4,-2,-9,-50*
Cc1ccc(Cn2nc(C)c(NC(=O)c3cc(C)no3)c2C)cc1,-2,2,·,-78*,8
CC(=O)OCCNc1cc(SCc2ccco2)c2nonc2c1[N+](=O)[O-],-1,0,1,2,?
Cc1nn(-c2ccccc2)c(=S)n1-c1ccccc1,-4,0,-7,9,21
COc1ccc(N=Cc2nc(-c3ccco3)oc2O)cc1,-21,-1,0,12,-52*
COc1cccc(-c2cn3c(n2)sc2cc(C(=O)NCCc4ccc(OC)c(OC)c4)ccc23)c1,2,4,-3,-9,·
CSc1ccc2c(c1)C(N1CCN(C)CC1)Cc1ccc(F)cc1S2 (stereo unspecified),-18,·,·,·,-95*
SMILES,DRD3 agonist,D1 ag,D1 PAM,D1 antagonist,DRD3 antagonist
CSc1ccc(/C=N/NC(=O)CN2CCN(Cc3ccc(Cl)cc3)CC2)cc1,-10,38*,-6,-13,?
COc1ccc(-n2ccn(Cc3ccccc3C)c(=O)c2=O)cc1,-3,13,-5,-12,·
Cc1cc(=O)n(CC(=O)N2CCCCC2)c2c1c(C)nn2C,-4,2,-2,-6,·
COc1ccc(NC(=O)CSc2nc(-c3ccccc3)[nH]c2-c2ccccc2)cc1OC,-2,0,-4,1,·
CCC(C)NC(=O)c1c(-c2ccccc2)c(-c2ccccc2)nn(C)c1=O (stereo unspecified),3,0,-1,-13,·
Cc1ccccc1OCCN1CCC(Cc2ccccc2)CC1,-13,4,-10,·,-91*
CCNc1c(NC(=O)c2ccccc2OCC)c(=O)oc2ccccc12,1,1,-2,-19,·
Cc1cccc(NC(=O)Cn2c(=O)n(Cc3ccc4c(c3)OCO4)c(=O)c3ccccc32)c1,1,5,1,-2,·
O=C(c1ccc(S(=O)(=O)NCC2CCCO2)cc1)N1CCc2ccccc21 (stereo unspecified),7,13,-6,-51*,11
CC(C)C[C@H]1CN=C(Nc2ccccc2)N1CCCC1CCCC1,-20,41*,-6,20,-51*
Cc1ccc(C)c(N2CCN(C(=O)CCCCCn3c(=O)[nH]c4ccccc4c3=O)CC2)c1,-6,2,-4,-7,·
C/C(=N/Nc1ccc([N+](=O)[O-])cc1)c1ccc(C)cc1C,-9,5,1,-18,?
COc1ccc(-n2c(SCc3ccccc3F)nc3c([nH]c4ccccc43)c2=O)cc1,-6,0,-1,-6,·
NCCCCCc1nnc(SCc2ccc(F)cc2)o1,-1,0,-5,3,·
COC(=O)CSc1nc(NCc2ccccc2)nc(N(C)C)n1,12,8,-7,-40*,0
Cc1ccccc1COn1nnc2ccc(S(=O)(=O)N3CCOCC3)cc21,0,0,-1,-10,-51*
COc1ccc(CCNCc2c(C(=O)O)c(C)n(Cc3c(F)cccc3Cl)c2C)cc1OC,1,0,0,-9,·
CCCC(C(=O)Nc1ccc(C)c(S(=O)(=O)N2CCOCC2)c1)c1ccccc1 (stereo unspecified),1,2,-4,3,4
COC(=O)c1ccc(NC(=O)CCn2cnnn2)cc1,-1,1,-4,4,·
CCN(CC)CCCOC(=O)C(c1ccccc1)c1ccccc1,-53,5,3,-4,-85*
COc1ccc(OC)c(CNC(=O)c2ccccc2NC(=O)c2nsc3ccccc23)c1,-7,0,-4,-3,·
O=c1oc2cc(O)ccc2cc1S(=O)(=O)c1ccccc1,35*,0,7,20,-7

# Source: PubChem BioAssay
